Tgondii IFNg = inhibitors of Toxoplasma gondii growth with IFN-gamma; Toxoplasma gondii growth in IFN-gamma-treated host cells; stronger effect = lower value; activity change, negative = inhibition, % (test concentration not listed); 69,000 tested, 3.8% active; AID 1259416; in the data active = activity change below about -70%, passing the limit was not always enough;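 note: host cells are HeLa cells infected with Toxoplasma gondii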
Numbers stand for hits; - = inactive. The full list was thinned out, with hits kept by preference.

SMILES	Tgondii IFNg
O=S(=O)(c1ccc(F)c(Cl)c1)N1CCc2nc(-c3ccccc3)sc2C1	-
O=C(Cc1ccc2c(c1)CCC2)NCCN1CCC(O)(c2ccc(F)cc2)CC1	-76
Cc1oc(-c2cccc(Cl)c2)nc1Cn1nnc(-c2nc(-c3cccnc3)no2)c1C	-
c1ccc(-c2nnc(-c3nc(NCCc4cccs4)c4ccccc4n3)o2)cc1	-
Cn1c(SCC(=O)c2ccc3c(c2)OCCO3)nnc1-c1ccc2ccccc2c1	-95
Cc1cc(C)n(Cc2nc(-c3ccc(NC(=O)c4ccccc4)cc3)oc2C)n1	-
Cc1ccc(S(=O)(=O)N(C)Cc2nc(-c3ccccc3C)oc2C)c(C)c1	-
CCn1cncc1CNC(=O)CCc1nc(-c2ccccc2C)no1	-
CC(C)CN1CC2(CCN(C(=O)C3CCOCC3)CC2)COc2ccccc2S1(=O)=O	-
Cc1c(S(=O)(=O)N2CCC3(CC2)Nc2ccccc2-n2cccc23)cnn1C(F)F	-
OC[C@H]1O[C@@H](n2cnc3c(NC4CCCC4)nc(Cl)nc32)[C@H](O)[C@@H]1O	-
O=c1[nH]cnc2c1ncn2[C@@H]1O[C@H](CO)[C@@H](O)[C@H]1O	-
COc1ccccc1CNC(=O)c1cncnc1CC1CCN(C(=O)c2ccccc2)CC1	-
Cc1ccc2c(c1)C(=O)CCCC1C(=O)N2CCN1C(=O)c1ccccc1 (configuration not stated)	-
O=C1NC2(C=Cc3c(ccc4ccccc34)O2)Oc2ccccc21 (configuration not stated)	-107
COCC#Cc1ccc2c(c1)O[C@@H](CN(C)C(=O)C1CCOCC1)[C@@H](C)CN([C@H](C)CO)S2(=O)=O	-
O=C(NCCc1csc(-c2ccc(Cl)cc2)n1)c1ccccc1	-
Cc1ccc(OCC(=O)Nc2ccccc2N2CCN(C)CC2)cc1	-
COCC(=O)N1C[C@@H](C)[C@H](OC)CN(C)C(=O)c2ccc(NC(=O)c3ccc(-c4ccccc4)cc3)cc2OC[C@H]1C	-103
Cc1ccc(NC(=O)Cn2ncc3c(N4CCN(c5ccccc5)CC4)ncnc32)c(Cl)c1	-
Cn1c2c(c(=O)n1C)CN(S(=O)(=O)c1ccccc1)CCC2	-75.3
CCn1ccc(C(=O)N2CCC(CC(=O)NC(C)c3ccccc3)CC2)n1 (configuration not stated)	-
CCN(CC)S(=O)(=O)c1ccc2c(c1)cc(C(=O)NCCC(C)N1CCCC1)n2C (configuration not stated)	-
CC(c1ccc2c(c1)OCCO2)N(C)C(=O)c1cn(-c2ccccc2)nn1 (configuration not stated)	-
CSc1ccc(CN(CCO)C(=O)c2ccc3c(c2)OCO3)cc1	-
SMILES	Tgondii IFNg
COc1cccc2c1C(=O)c1c(O)c3c(c(O)c1C2=O)C[C@@](O)(C(=O)CO)C[C@@H]3O[C@H]1C[C@H](N)[C@H](O)[C@H](C)O1	-78
Cc1ccc(-c2nc(Cn3nnc(C(=O)Nc4ccccc4)c3C)c(C)o2)cc1	-
CC(C)Cc1cc(C(=O)N2CCc3c(ncnc3N3CCOCC3)C2)on1	-
CC(C)(C)c1ccc(NC(=S)NCCc2ccncc2)cc1	-
O=C(Nc1ccccc1-c1ccccc1)c1ccc2c(c1)[nH]c(=O)n2C1CCCC1	-92
CCC(=O)N1CC2(C1)CN(C(=O)c1cnccn1)[C@@H](CO)c1c2c2ccc(OC)cc2n1C	-
CCc1cc(C(=O)Nc2nc3c(s2)CCCCCC3)n(C)n1	-
O=C(CCc1c[nH]c2ccccc12)N1CCN(c2cc(-c3cccnc3)[nH]n2)CC1	-
CC(C)Oc1ccc(C(=O)N[C@H](CNC(=O)CN(C)C)Cc2ccc(-c3cn4cccc([C@H](C)O)c4n3)cc2)cc1Cl	-80
CCCCCCCCc1ccc(-c2ccc(C(=O)O)cc2)cc1	-
O=C1CCC(=O)N[C@@H](c2ccc(F)cc2)C/C=C\C[C@H](c2ccc(F)cc2)N1	-
Cn1cnnc1SCC(=O)Nc1ccc(Br)cn1	-
Fc1ccc(CSc2nc(Nc3ccc(F)cc3)c3ccccc3n2)cc1	-
CN(C)C(=O)N1CCCn2nnc(COCC3CC3)c2C1	-
Cc1ccsc1CN1C[C@H]2COC[C@@]2(CNS(=O)(=O)C2CC2)C1	-
Cc1nc(CN2CC[C@H]3CO[C@@H](CN(C)C(C)C)[C@@H]3C2)cs1	-
C[N+](C)(CCOc1ccccc1)Cc1ccccc1	-
CC(C)[C@@H]1C(=O)NCCC=CC[C@@H](C)Oc2ccccc2C(=O)N1C (mixture of isomers)	-
Cc1oc2cc(O)cc(O)c2c(=O)c1-c1ccccc1	-
COc1ncccc1-n1ccnc1-c1ccccc1OC(C)C(=O)O (configuration not stated)	-
O=C(Nc1ccc(Br)cc1)C1CC(c2c(F)cccc2Cl)=NO1 (configuration not stated)	-
COC(=O)c1ccc2nc(N)sc2c1	-
Cc1ccc2oc(=O)n(CC(=O)NC3CCC(n4cnnc4)CC3)c2c1 (configuration not stated)	-
Clc1ccc2c(N3CCc4nnc(C5CCCO5)n4CC3)ccnc2c1 (configuration not stated)	-
Cc1oc2ncn3nc(C(C)NC(=O)CCc4ccccc4)nc3c2c1C (configuration not stated)	-
SMILES	Tgondii IFNg
CCOc1ccc(-c2nc(CN3CCN(C(=O)Nc4ccccc4C(F)(F)F)CC3)c(C)o2)cc1	-
CC(C)CC(=O)N1CCc2nc(C(N)=O)sc2CC1	-
CC(=O)N1CC2(COC(C(=O)NCCc3cccnc3)C2)c2ccccc21 (configuration not stated)	-
CN1CCC2(CC1)N=C(c1ccccc1O)CC(c1ccccc1O)N2 (configuration not stated)	-
O=C(NCC(c1cccnc1)c1c[nH]c2ccccc12)Nc1ccc(Br)cc1F (configuration not stated)	-116
CC1(C)CCC(CN2CCN(c3ccc(C(=O)NS(=O)(=O)c4ccc(NCC5CCOCC5)c([N+](=O)[O-])c4)c(Oc4cnc5[nH]ccc5c4)c3)CC2)=C(c2ccc(Cl)cc2)C1	-79.9
CN(C)C(=O)N1CCN(c2ccc3ccc(C(=O)NCCc4ccccc4)cn23)CC1	-
CCc1cnc(N2CCc3cc(C(=O)NCC4CC4)c(N(C)C)nc3CC2)nc1	-
CS(=O)(=O)N1CCc2sc(C(=O)NCc3ccccc3)cc21	-
COc1ccc(C2(NC(=O)c3cnc(N4CCOCC4)nc3)CCCC2)cc1	-79.7
O=C1CCCc2nc(N3CCCCC3)ncc21	-
O=C(CN1CCN(c2ncccn2)CC1)Nc1cnc2n1CCCC2	-
NC(=O)Cc1csc(NC(=O)C2CC(c3ccccc3Cl)=NO2)n1 (configuration not stated)	-
Fc1cccc(CNc2nc(-c3nnc(-c4ccc(Cl)cc4)o3)nc3ccccc23)c1	-
COc1ccc(-c2ccccc2[C@@H]2[C@@H](C#N)N(C(=O)NC(C)C)[C@H]2CO)cc1	-
Cc1ccc(S(=O)(=O)Nc2ccc3c(c2)C(=O)N([C@H](C)CO)C[C@H](C)[C@H](CN(C)S(=O)(=O)c2cccs2)OCCCC[C@H](C)O3)cc1	-121.0
Cc1cn([C@@H]2C[C@@H](O)[C@H](CO)O2)c(=O)[nH]c1=O	-
c1coc(CN2CCc3ncnc(N4CCCC4)c3CC2)c1	-

Bioassay records (PubChem)
